Tg IFNy HTS: blocks Toxoplasma gondii growth in the presence of IFN-gamma; Toxoplasma gondii growth in IFN-gamma-treated host cells; hits give low values; 3.8% of 69,000 active; activity change, negative = inhibition, % (no concentration beside the values); in the data active = activity change below about -70%, passing the limit was not always enough;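 note: host cells are HeLa cells infected with Toxoplasma gondii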
* marks the source's active call; other numbers are inactive results; i = inactive; ! = not active in a repeat. The full list was thinned out, with hits kept by preference.

SMILES	Tg IFNy HTS
Cc1cc(C(=O)NCc2noc(C)n2)c2cnn(C(C)C)c2n1	-3.2
Cc1nc(CNC2CCN(c3cccc(C)c3C)CC2)cs1	-3.6
CC(=O)N1CC2(CCN(C(=O)Cc3ccccc3)CC2)CC1C(=O)O (centres undefined)	1.5
O=S(=O)(NC[C@@]12COC[C@@H]1CN(Cc1cccs1)C2)C1CC1	43.2
Cc1ccc(Nc2nc(N)nc(CSc3nc4ccccc4s3)n2)cc1	-64.3
COCCO[C@@H]1CCN(S(=O)(=O)C2CC2)[C@H]1Cc1cnn(C)c1	6.6
O=C1CC2(CCN(S(=O)(=O)Cc3ccccc3)C2)CN1c1cccc(F)c1 (centres undefined)	-49.7
CN(C)Cc1noc2c1CN(Cc1ccoc1)CC2	-31.7
COCC(=O)N1CCC2(CC1)COC(COCc1ccncc1)C2 (centres undefined)	-3.7
Cc1cccc(-c2nnc(-c3nc(NCc4ccco4)c4ccccc4n3)o2)c1	-23.9
Cc1nn(CC(=O)Nc2ccc(N3CCOCC3)cc2)c(C)c1Br	-4.3
O=C1NC(=O)C(Cc2ccccc2F)(C2CCNCC2)N1 (centres undefined)	-2.5
CCC(=O)c1ccc(OCC(O)CN2CCN(c3ccccc3)CC2)cc1 (centres undefined)	11.9
COc1nc2c(cc1C(=O)N1CCC(O)(c3ccc(C)cn3)CC1)CCC2	-2.4
COc1cccc(OC)c1C(=O)NCCc1sc(-c2ccc(F)cc2)nc1C	41.8
COc1cc(C(F)(F)F)cc(C(F)(F)F)c1C(=O)NCc1cccs1	-81.2*
CNCCC=C1c2ccccc2CCc2ccccc21	-87.9*!
CC(=O)O[C@H]1C(=O)[C@@]2(C)[C@H]([C@H](OC(=O)c3ccccc3)[C@]3(O)C[C@H](OC(=O)[C@H](O)[C@@H](NC(=O)c4ccccc4)c4ccccc4)C(C)=C1C3(C)C)[C@]1(OC(C)=O)CO[C@@H]1C[C@@H]2O	-82.4*!
Fc1cccc(-c2nnn3c2COC(CNCc2ccsc2)C3)c1 (centres undefined)	-17.9
CC(=O)[C@H]1CCC2C3CC=C4C[C@@H](OC(=O)CCC(=O)O)CC[C@]4(C)C3CC[C@@]21C (some centres undefined)	-0.8
C[C@@H]1CN([C@H](C)CO)C(=O)CCCn2nncc2CO[C@H]1CN(C)CC1CCCCC1	-99.3*
CO[C@H]1CN(C)C(=O)c2cc(NC(=O)c3nc4ccccc4s3)ccc2OC[C@H](C)NC[C@H]1C	-110.6*
CCOc1ccc(-c2nc(CNS(=O)(=O)c3ccc(F)cc3)c(C)o2)cc1	92.5
O=S(=O)(c1ccc(S(=O)(=O)N2CCCN(Cc3ccccc3)C2)cc1)N1CCCC1	-44.2
Cc1noc(C)c1C(=O)OCc1ccc(-c2ccc(F)cc2F)o1	28.4
SMILES	Tg IFNy HTS
Cc1nn(C)c(Oc2ccc(Cl)cc2)c1CN1CC[C@H](CO)[C@@H](O)C1	-13.5
O=C(Cn1ncc2c(N3CCCCC3)ncnc21)N1CCN(c2ccccc2F)CC1	-22.1
O=C(c1ccn[nH]1)N1CC[C@H]2CN(Cc3ccc(Cl)cc3)S(=O)(=O)[C@@H]2CC1	-73.2*
COc1ccc(C(=O)N2C[C@H]3[C@@H](c4ccccc42)[C@@H](CO)N3Cc2ccccc2Cl)cc1	0.7
O=C(c1nc(-c2cccc(F)c2)n2c1CCCCC2)N1CCN(c2ccccc2)CC1	-11.9
O=c1n(Cn2nnc3ccccc32)nc(C(F)(F)F)c2cccn12	70.3
Cc1ccc(NC(=O)c2cc(-c3cnc(N4CCCC4)nc3)cn2CC2CC2)cn1	-21.6
Cc1noc(C)c1S(=O)(=O)N1CSC[C@@H]1C(=O)NCCc1csc(-c2ccccc2)n1	17.3
Cc1oc(-c2ccc3ccccc3c2)nc1CN1CCN(S(N)(=O)=O)CC1	36.2
Cc1oc(-c2ccc(OC(C)C)cc2)nc1Cn1ccn2nc(-c3ccc(F)cc3)cc2c1=O	-35.6
O=C(CCN1CCN2CCCCC2C1)N1c2ccccc2Sc2ccc(Cl)cc21 (centres undefined)	-12.4
Cc1oc(-c2ccc(NC(=O)c3cc(F)ccc3Cl)cc2)nc1Cn1cccn1	-91.7*
O=C1NCC2(CCCN(C(=O)c3cnn4ccccc34)CC2)O1 (centres undefined)	10.5
CCc1ccccc1OC[C@@H](O)CN[C@H]1CCCc2ccccc21	-80.5*!
Cc1ccc(S(=O)(=O)Nc2cnc3ccccc3c2)cc1	-53.0
Cc1cc(C)cc(C(=O)NCCc2csc(-c3ccc(Cl)cc3)n2)c1	-57.3
Cn1ncc2c3ccccc3n(CC(=O)N3CCN(c4ccccn4)CC3)c2c1=O	135.9
CCCc1[nH]ncc1C(=O)N1CCCC(c2[nH]ncc2-c2ccc(F)cc2)C1 (centres undefined)	-7.8
CNC(=O)c1cc(=O)n(CC(=O)Nc2ccc(OC)cc2OC)c2ccccc12	-1.7
NCC1CCN(C(=O)c2cccc(-c3cc4ccccc4oc3=O)c2)C1 (centres undefined)	73.8
CC1(C)CC(=O)c2c(C(F)(F)F)nn(-c3ccc(C(N)=O)c(NC4CCC(OC(=O)CN)CC4)c3)c2C1 (centres undefined)	-76.0*
CN(C)[C@@H]1CCN(C(=O)c2cnccn2)[C@H]1Cc1cnn(C)c1	-0.6
COc1ccccc1N1CCN(C(=O)c2cccs2)CC1	6.7
CC(=O)Nc1ccc(S(=O)(=O)N2CCC3(CC2)Nc2cc(C)ccc2-n2cccc23)cc1	12.5
CC(C)CCNC(=O)Cn1ncc2c(N3CCC(C)CC3)ncnc21	130.8
SMILES	Tg IFNy HTS
CCN(CC)CCCNC(=O)c1ccc2ccc(N3CCC(C)CC3)n2c1	-45.7
CC(=O)N1CCC(Cn2ccnc2-c2cc3ccccc3s2)CC1	-46.7
CCc1ccc(NC(=O)c2c(O)c3cccnc3n(-c3ccc(OC)cc3)c2=O)cc1	-35.0
Cc1ccc(CN2CCc3ccc(=O)[nH]c3CC2)cc1	24.2
O=C(O)CC1CCC2(CC1)CCN(C(=O)c1ccc(-n3ccnc3)cc1)CC2	0.7
CC(C)N1CCc2ncn(C(C)C)c2C1C(=O)Cc1ccccn1 (centres undefined)	-0.7
CC(C)CC(NS(=O)(=O)c1ccc2[nH]c(=O)ccc2c1)C(=O)NC1CCCCCCC1 (centres undefined)	-10.2
Cc1ccc(-c2nc(CSc3nc4c(=O)[nH]cnc4n3-c3ccccc3)c(C)o2)cc1	-104.5*
O=C(NCc1ccc(-c2ccc(F)cc2F)o1)Nc1ccc(Cl)cc1	-69.5
COc1ccc(C(O)c2nccc3cc(OC)c(OC)cc23)cc1OC (centres undefined)	-0.2
COc1ccc(C)cc1CN1CCC(c2nc(-c3cccnc3)cc(=O)[nH]2)CC1	6.6
COC1CCCC(C(=O)N2CCC3(CC2)C(=O)Nc2ccc(-c4ccc(C(C)=O)cc4)cc23)C1 (centres undefined)	-85.9*
COc1ccc(CN(Cc2ccccc2)Cc2nnnn2CCc2ccccc2)cc1	-68.2
Cc1ccc(N2CC3(CCN(C(=O)Cc4ccc(F)cc4)C3)CC2=O)cc1 (centres undefined)	-113.1*
Cc1ccsc1C(=O)N1CCC(N2CCCC2)CC1C(=O)O (centres undefined)	9.3
Cc1nc(=O)c2ccccc2n1C1=CCN(C(=O)c2nccc3ccccc23)CC1	36.4
Cc1ccc(CNC(=O)COc2nc(C)nc3ccccc23)cc1	17.9
CCN1C(=O)CCc2cc(NS(=O)(=O)c3ccc(F)cc3F)ccc21	-10.6
COc1ccc2cc1Oc1ccc(cc1)C[C@H]1c3cc(c(OC)cc3CCN1C)Oc1c(OC)c(OC)cc3c1[C@H](C2)N(C)CC3	-71.4*!
CC(C)CN1CC2(CCN(C(=O)Cc3ccc(Cl)cc3)C2)C1	-3.1
CCN(CC)c1ncnc2c1cnn2-c1ccccc1	i
Cc1cc(C)c(NS(=O)(=O)c2ccc3[nH]c(=O)ccc3c2)c(C)c1	i
Cn1nccc1-c1nc(NCc2ccccn2)ncc1-c1ccsc1	-93.0*
O=C(C1CCC1)N1CC[C@H]2CN(Cc3ccccc3)S(=O)(=O)[C@@H]2CC1	-18.2
CCOc1cccc(-c2csc(CN3CCNCC3)c2)c1	7.6
CCOc1ccc(-c2nc3c(s2)CN(S(=O)(=O)Cc2ccccc2)CC3)cc1	10.3
CCCCOc1cc(C(=O)OCCN(CC)CC)ccc1N	-4.2
CCOC(=O)C1CCN(C(=O)c2oc3ccc4c(c3c2C)C(=O)CC2(CCCCC2)O4)CC1	325.2
